Assay results: PubChem BioAssay (NCI)
Values joined by “and” are separate entries in the source; they are usually repeats but may differ in a detail not shown here. Equal values may be shown once. About 79,000 compounds went through this panel and 15% of them were active in at least one assay; those are over-represented in the sample as a whole. More than one record can exist for a structure, and the calls need not agree. Active and inactive are the calls of the source. Rule as the data show it: active = growth inhibition above about 70%; inactive = the rest.

What was measured:
[1] = NCI Yeast Anticancer Drug Screen. Data for the rad52 strain (AID 147);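 also: 0% = growth of vehicle-treated control cultures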; conditions: S. cerevisiae rad52 mutant growth inhibition, stronger effect = higher value
In short: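 Read-out: growth inhibition versus vehicle-treated controls. Cells were a DNA repair-deficient yeast strain treated with compounds.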

[2] = NCI Yeast Anticancer Drug Screen. Data for the wt1 strain (AID 149);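 also: 0% = growth of vehicle-treated wt1 cultures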; conditions: S. cerevisiae wt1 strain (SPY 50644) growth inhibition, stronger effect = higher value
In short: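 wt1 yeast, compound-treated; % growth inhibition vs vehicle control.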

[3] = NCI Yeast Anticancer Drug Screen. Data for the rad50EPP+ strain (AID 151);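 also: 0% = growth of vehicle-treated control cultures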; conditions: S. cerevisiae rad50 mutant strain, stronger effect = higher value
In short: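 Growth inhibition read against vehicle controls in rad50EPP+ yeast, a strain altered in DNA damage repair, after compound exposure.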

[4] = NCI Yeast Anticancer Drug Screen. Data for the rad50 strain (AID 155);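 also: 0% = growth of vehicle-only cultures of the same strain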; conditions: S. cerevisiae rad50 strain growth inhibition, stronger effect = higher value
In short: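 Genetically altered yeast (DNA repair pathway); compound treatment; growth inhibition vs vehicle ctrl.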

[5] = NCI Yeast Anticancer Drug Screen. Data for the mec2-1 strain (AID 157); conditions: S. cerevisiae mec2-1 strain, stronger effect = higher value
In short: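 Yeast mec2-1 mutant treated with compound. Readout: growth inhibition vs vehicle controls.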

[6] = NCI Yeast Anticancer Drug Screen. Data for the rad14 strain (AID 159);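 also: 0% = growth of vehicle-treated control cultures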; conditions: S. cerevisiae rad14 strain growth inhibition, stronger effect = higher value
In short: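 Test compounds were applied to a repair-deficient yeast strain. Its growth was then compared with that of cultures given vehicle alone, and inhibition was expressed relative to those controls.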

[7] = NCI Yeast Anticancer Drug Screen. Data for the sgs1 mgt1 strain (AID 161);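 also: 0% = growth of cultures given vehicle only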; conditions: S. cerevisiae sgs1 mgt1 strain, stronger effect = higher value
In short: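 Read-out: growth inhibition vs vehicle controls. Cells: mutant yeast strain deficient in DNA damage repair.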

[8] = NCI Yeast Anticancer Drug Screen. Data for the CLN2oe strain (AID 163);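 also: 0% = growth of vehicle-only control cultures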; conditions: S. cerevisiae CLN2oe strain, stronger effect = higher value
In short: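 Read-out: yeast growth inhibition, expressed relative to vehicle-only controls. The strain bears an engineered cell-cycle alteration.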

[9] = NCI Yeast Anticancer Drug Screen. Data for the cln2 rad14 strain (AID 165);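 also: 0% = growth equal to vehicle treated cultures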; conditions: S. cerevisiae cln2 rad14 strain, stronger effect = higher value
In short: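 cln2 rad14 yeast strain; compound exposure; growth inhibition read vs vehicle controls.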

[10] = NCI Yeast Anticancer Drug Screen. Data for the bub3 strain (AID 167); conditions: S. cerevisiae bub3 mutant strain, stronger effect = higher value
In short: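 Yeast carrying a defined mutation is treated with each compound, and growth is compared with that of vehicle-exposed cells to give inhibition.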

[11] = NCI Yeast Anticancer Drug Screen. Data for the mlh1 strain (AID 171);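 also: 0% = growth of vehicle-treated control cultures of the same strain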; conditions: S. cerevisiae mlh1 strain growth inhibition, stronger effect = higher value
In short: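 Read-out: growth inhibition versus vehicle controls. Strain: engineered yeast with a defined DNA repair or cell cycle defect, compound-treated.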

[12] = NCI Yeast Anticancer Drug Screen. Data for the sgs1 strain (AID 173);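 also: 0% = growth of vehicle-only control cultures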; conditions: S. cerevisiae sgs1 mutant, stronger effect = higher value
In short: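 Read-out: yeast growth inhibition relative to vehicle controls, following compound exposure of a strain with a defined DNA repair/cell cycle alteration.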

[13] = NCI Yeast Anticancer Drug Screen. Data for the mlh1 rad18 strain (AID 175); conditions: S. cerevisiae mlh1 rad18 strain growth inhibition, stronger effect = higher value
In short: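 Yeast w/ defined DNA-repair lesions; compound exposure; growth vs vehicle controls → % inhibition.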

[14] = NCI Yeast Anticancer Drug Screen. Data for the rad18 strain (AID 177); conditions: S. cerevisiae rad18 mutant growth inhibition, stronger effect = higher value
In short: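 Readout: growth inhibition vs vehicle controls. Cells: genetically altered yeast strain, DNA repair defect.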

[15] = NCI Yeast Anticancer Drug Screen. Data for the mgt1 strain (AID 153); conditions: S. cerevisiae mgt1 mutant growth inhibition, stronger effect = higher value
In short: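 mgt1 yeast grown with test compound; read-out is growth inhibition versus vehicle-treated cultures.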

[16] = NCI Yeast Anticancer Drug Screen. Data for the wt2 strain (AID 169);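 also: 0% = growth of vehicle-treated yeast cultures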; conditions: S. cerevisiae wt2 strain growth inhibition, stronger effect = higher value
In short: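 Read-out: growth inhibition versus vehicle-treated control cultures after compound exposure of the yeast strain.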

[17] = at 5.0 µM (retest, dose inferred, filed as 0.5)
[18] = at 50.0 µM (retest, dose inferred, filed as 5.0)

Measured: growth inhibition

Cc1ccc(Sc2ccccc2N)cc1
95% (active) and 64% (inactive): [5]; [18]
94% (active) and 67% (inactive): [9]; [18]
95% (active) and 62% (inactive): [4]; [18]
active: [1]; at 100.0 µM 98% | [2]; at 100.0 µM 99% | [3]; at 100.0 µM 93% | [4]; at 50.0 µM 90.5% | [4]; at 100.0 µM 98% | [5]; at 50.0 µM 92.3% | [5]; at 100.0 µM 98% | [6]; at 100.0 µM 99% | [7]; [18] 91% and 73% | [7]; at 50.0 µM 93.2% | [8]; at 100.0 µM 98% | [9]; at 50.0 µM 91.7% | [10]; [18] 94% and 81% | [10]; at 50.0 µM 92% | [10]; at 100.0 µM 98% | [11]; at 100.0 µM 98% | [12]; at 100.0 µM 98% | [13]; [18] 90% and 73% | [13]; at 50.0 µM 90.5% and 91% | [14]; at 100.0 µM 98%
inactive: [1]; at 1.2 µM 9% | [1]; at 3.7 µM -3% | [1]; at 11.0 µM -13% | [1]; at 33.0 µM 45% | [2]; at 1.2 µM 16% | [2]; at 3.7 µM 6% | [2]; at 11.0 µM -7% | [2]; at 33.0 µM 42% | [3]; at 1.2 µM 8% | [3]; at 3.7 µM -1% | [3]; at 11.0 µM 16% | [3]; at 33.0 µM 64% | [4]; at 1.2 µM 0% | [4]; at 3.7 µM -3% | [4]; [17] 31% and 32% | [4]; at 11.0 µM -12% | [4]; at 33.0 µM 17% | [5]; at 1.2 µM -30% | [5]; at 3.7 µM -18% | [5]; [17] 50% and 23% | [5]; at 11.0 µM -32% | [5]; at 33.0 µM 25% | [6]; at 1.2 µM -4% | [6]; at 3.7 µM -18% | [6]; at 11.0 µM -10% | [6]; at 33.0 µM 32% | [7]; [17] -5% and 43% | [8]; at 1.2 µM 22% | [8]; at 3.7 µM 12% | [8]; at 11.0 µM -3% | [8]; at 33.0 µM 46% | [9]; [17] 42% and 29% | [10]; at 1.2 µM -6% | [10]; at 3.7 µM -2% | [10]; [17] 34% and 40% | [10]; at 11.0 µM -10% | [10]; at 33.0 µM 24% | [11]; at 1.2 µM 5% | [11]; at 3.7 µM -6% | [11]; at 11.0 µM 14% | [11]; at 33.0 µM 57% | [12]; at 1.2 µM 8% | [12]; at 3.7 µM -2% | [12]; at 11.0 µM -3% | [12]; at 33.0 µM 51% | [13]; [17] 32% and 37% | [14]; at 1.2 µM -16% | [14]; at 3.7 µM -13% | [14]; at 11.0 µM -21% | [14]; at 33.0 µM 12%

CC(C)(CCCCC(C)(C)[N+](C)(C)C)[N+](C)(C)C
active: [4]; at 50.0 µM 85.2% | [5]; at 50.0 µM 88.5% | [9]; at 50.0 µM 87.2% | [10]; [18] 98% | [10]; at 50.0 µM 85.5% | [13]; at 50.0 µM 91.5%
inactive: [1]; at 1.2 µM -4% | [1]; at 3.7 µM -6% | [1]; at 11.0 µM -5% | [1]; at 33.0 µM -10% | [1]; at 100.0 µM -1% | [2]; at 1.2 µM -2% | [2]; at 3.7 µM 0% | [2]; at 11.0 µM -1% | [2]; at 33.0 µM -1% | [2]; at 100.0 µM 1% | [15]; at 1.2 µM -4% | [15]; at 3.7 µM -3% | [15]; at 11.0 µM -4% | [15]; at 33.0 µM -16% | [15]; at 100.0 µM -2% | [4]; at 1.2 µM -10% | [4]; at 3.7 µM -18% | [4]; [17] 4% | [4]; at 11.0 µM -25% | [4]; at 33.0 µM -4% | [4]; [18] 54% | [4]; at 100.0 µM -2% | [5]; at 1.2 µM 0% | [5]; at 3.7 µM 1% | [5]; [17] 21% | [5]; at 11.0 µM 0% | [5]; at 33.0 µM 1% | [5]; [18] 42% | [5]; at 100.0 µM -1% | [6]; at 1.2 µM -2% | [6]; at 3.7 µM -2% | [6]; at 11.0 µM -4% | [6]; at 33.0 µM -4% | [6]; at 100.0 µM -2% | [8]; at 1.2 µM -4% | [8]; at 3.7 µM -2% | [8]; at 11.0 µM 2% | [8]; at 33.0 µM -3% | [8]; at 100.0 µM -1% | [9]; [17] 44% | [9]; [18] 52% | [10]; at 1.2 µM -1% | [10]; at 3.7 µM 0% | [10]; [17] -1% | [10]; at 11.0 µM -1% | [10]; at 33.0 µM 0% | [10]; at 100.0 µM 0% | [16]; at 1.2 µM -2% | [16]; at 3.7 µM -2% | [16]; at 11.0 µM -5% | [16]; at 33.0 µM -5% | [16]; at 100.0 µM -1% | [11]; at 1.2 µM 1% | [11]; at 3.7 µM 1% | [11]; at 11.0 µM 0% | [11]; at 33.0 µM 0% | [11]; at 100.0 µM -1% | [12]; at 1.2 µM -1% | [12]; at 3.7 µM 1% | [12]; at 11.0 µM -2% | [12]; at 33.0 µM 0% | [12]; at 100.0 µM 0% | [13]; [17] 10% | [13]; [18] 35% | [14]; at 1.2 µM -4% | [14]; at 3.7 µM 0% | [14]; at 11.0 µM -2% | [14]; at 33.0 µM -3% | [14]; at 100.0 µM -3%

COc1cc(/C=C2\CCC/C(=C\c3ccc(O)c(OC)c3)C2=O)ccc1O
inactive: [1]; at 1.2 µM -6% | [1]; at 3.7 µM -6% | [1]; at 11.0 µM 9% | [1]; at 33.0 µM 11% | [1]; at 100.0 µM 4% | [2]; at 1.2 µM 1% | [2]; at 3.7 µM 10% | [2]; at 11.0 µM 15% | [2]; at 33.0 µM 12% | [2]; at 100.0 µM 15% | [4]; at 1.2 µM -30% | [4]; at 3.7 µM -9% | [4]; [17] 13% | [4]; at 11.0 µM -7% | [4]; at 33.0 µM -7% | [4]; [18] 12% | [4]; at 50.0 µM 2.8% and 9.55% | [4]; at 100.0 µM 8% | [5]; at 1.2 µM -1% | [5]; at 3.7 µM 0% | [5]; [17] 4% | [5]; at 11.0 µM 1% | [5]; at 33.0 µM 0% | [5]; [18] 15% | [5]; at 50.0 µM -13.1% and 63.1% | [5]; at 100.0 µM 0% | [6]; at 1.2 µM 5% | [6]; at 3.7 µM -3% | [6]; at 11.0 µM 12% | [6]; at 33.0 µM 4% | [6]; at 100.0 µM 5% | [7]; [17] 8% | [7]; [18] 57% | [7]; at 50.0 µM -12.4% and 59.1% | [8]; at 1.2 µM -7% | [8]; at 3.7 µM -6% | [8]; at 11.0 µM -7% | [8]; at 33.0 µM -5% | [8]; at 100.0 µM -6% | [9]; [17] -4% | [9]; [18] 6% | [9]; at 50.0 µM 1.65% and 9.95% | [10]; at 1.2 µM -5% | [10]; at 3.7 µM -2% | [10]; [17] 1% | [10]; at 11.0 µM -2% | [10]; at 33.0 µM -4% | [10]; [18] 15% | [10]; at 50.0 µM -24.9% and 44% | [10]; at 100.0 µM -12% | [16]; at 1.2 µM 6% | [16]; at 3.7 µM 16% | [16]; at 11.0 µM 22% | [16]; at 33.0 µM 27% | [16]; at 100.0 µM 18% | [11]; at 1.2 µM -8% | [11]; at 3.7 µM -2% | [11]; at 11.0 µM -2% | [11]; at 33.0 µM -1% | [11]; at 100.0 µM -2% | [13]; [17] -3% | [13]; [18] 6% | [13]; at 50.0 µM -13.2% and 11.4% | [14]; at 1.2 µM -7% | [14]; at 3.7 µM 5% | [14]; at 11.0 µM 3% | [14]; at 33.0 µM 1% | [14]; at 100.0 µM -7%
